# Assay results from PubChem BioAssay (NCATS).
# Inconclusive results are not listed. Unmarked numbers belong to inactive results. Calls of active or inactive are those of the source. Calls come from the whole dose curve; as a rule, active = well fitted cell-killing curve with a large enough effect; inconclusive = small, poorly fitted or top-dose-only effect, or effect the other way; inactive = no such curve, though single readings can be large or run the other way.
# Test: Viability qHTS for spleen associated tyrosine kinase inhibitor (SYKi) naive MV4-11 cells (AID 1963823); note: nearly all actives have a fitted effect of over 40% in size
# Conditions: MV4-11 AML viability, CellTiter-Glo luminescence, 72 h; series mostly up to 45 µM; viability (% of control): at the top concentration
# Method in brief: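 SYK inhibitor-naive MV4-11 cells, 500 per well, exposed to compounds for 72 hr at 37 C, 5% CO2. Viability read as CellTiter-Glo luminescence after 10 min at room temperature.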
# Potency is the fitted concentration of half-maximal effect.
SMILES,viability (% of control),Potency
CC(=O)OC1(C)CC(O)C2(O)C=COC(OC3OC(CO)C(O)C(O)C3O)C12 (stereo not given),78.4% [at 17.3 µM],
O=C(OCC1=C[C@@H](O)[C@@H]2C=CO[C@@H](O[C@@H]3O[C@H](CO)[C@@H](O)[C@H](O)[C@H]3O)[C@H]12)c1ccc(O)cc1,67.1% [at 17.3 µM],
C[C@]12CCC[C@](C)(C(=O)O)C1CCC13C=C(CO)C(CCC12)C3 (stereo not given in full),60.6%,
COc1cc2ncnc(N3CCC(Oc4cnc5ccccc5n4)C3)c2cc1OC (stereo not given),,0.58 µM (active)
C=C[C@H]1[C@H](O[C@@H]2O[C@H](CO)[C@@H](O)[C@H](O)[C@H]2O)OC=C(C(=O)OC)[C@H]1C[C@@H]1c2cc(O)c(O)cc2CCN1C(C)=O,80% [at 17.3 µM],
CC(C)(O)c1ccc2c(c1)C(=O)CC1[C@](C)(CO)CCC[C@]21C (stereo not given in full),68.5%,
COc1cc(O[C@@H]2O[C@H](CO)[C@@H](O)[C@H](O)[C@H]2O)c(CCC(=O)OC[C@H]2O[C@@H](Oc3cc(OC)c(C4OC(=O)C(C)(O)C4O)cc3CCC(=O)O)[C@H](O)[C@@H](O)[C@@H]2O)cc1C1OC(=O)C(C)(O)C1O (stereo not given in full),77% [at 9.25 µM],
C=C1CC[C@@H]2[C@](C)(CO)[C@H](O)CC[C@@]2(C)[C@@H]1/C=C/C1=CCOC1=O,9.53%,
Cc1cc(=O)oc2cc(NC(=O)[C@H](CCC(=O)O)NC(=O)[C@H](CC(C)C)NC(=O)[C@H](CC(C)C)NC(=O)OCc3ccccc3)ccc12,63.6%,
OC[C@@]1(O)CO[C@@H](OC[C@H]2O[C@@H](Oc3ccccc3)[C@H](O)[C@@H](O)[C@@H]2O)[C@@H]1O,77.9%,
C=C1CCC2C(C(C)(C)O)CCC2(C)CC(O)C(=C)CCC1O (stereo not given),,9.04 µM (active)
CCc1ccc2nc(Nc3cc(Cc4ccccc4)nc(NC4CCC(O)CC4)n3)sc2c1 (stereo not given),,8.33 µM (active)
CC(C)C1NC(=O)C2CCCN2C1=O (stereo not given),85.4%,
C=C1C(=O)O[C@H]2C[C@@H](C)[C@@H]3CCC(=O)[C@@]3(C)C[C@H]12,,4.11 µM (active)
COc1cc2c(cc1-c1c(C)noc1C)ncc1[nH]c(=O)n(C(C)c3ccccn3)c12 (stereo not given),,0.326 µM (active)
Cc1ccc(NC(=O)c2cccc(C(C)(C)C#N)c2)cc1Nc1ccc2ncn(C)c(=O)c2c1,,1.18 µM (active)
C/C(=C\C=C\C(C)C1CCC2(C)C3CCC4C(C)(C)C(=O)CCC45CC35CCC12C)C(=O)O (stereo not given),75.4% [at 17.3 µM],
CCN(CC)CCCS(=O)(=O)N[C@H](CCc1ccccc1)c1nc(Cc2ccc(Br)cc2)no1,,20.6 µM (active)
CS(=O)(=O)N(CC(=O)NCC1CC1)c1cc(C(F)(F)F)ccc1Cl,78.3%,
O=c1cc(-c2cccc(O)c2)oc2c(O)c(O)ccc12,,14.6 µM (active)

SMILES,viability (% of control),Potency
CC1NC(=O)C(Cc2c[nH]c3ccccc23)NC1=O (stereo not given),71.2%,
O=C(OCC(O)CO[C@@H]1O[C@H](C(=O)O)[C@@H](O)[C@H](O)[C@H]1O)c1ccccc1 (stereo not given in full),84.2%,
O=C(O[C@H]1[C@@H]2C=CO[C@@H](O[C@@H]3O[C@H](CO)[C@@H](O)[C@H](O)[C@H]3O)[C@@H]2[C@@]2(CO)O[C@@H]12)c1ccc(O)c(O)c1,84.5% [at 17.3 µM],
C=C1C(=O)O[C@@H]2C[C@@H](C)[C@]34C[C@]5(C(=O)O[C@H]6CC(C)=C([C@H](C)CCCO)[C@H](OC(=O)C(C)CC)[C@H]65)[C@@H](C(C)=C3C[C@@H]12)[C@H]4OC(C)=O (stereo not given in full),,3.06 µM (active)
CC(=O)O[C@@H]1[C@H](O[C@@H]2OC[C@](O)(CO)[C@H]2O)[C@@H](O[C@@H]2O[C@@H](C)[C@H](O)[C@@H](O[C@@H]3O[C@H](CO)[C@@H](O)[C@H](O)[C@H]3O)[C@H]2O)[C@H](OC(=O)[C@]23CCC(C)(C)C[C@H]2C2=CCC4[C@@]5(C)C[C@H](O)[C@H](O[C@@H]6O[C@H](C(=O)O)[C@@H](O)[C@H](O)[C@H]6O)[C@@](C)(C(=O)O)C5CC[C@@]4(C)[C@]2(C)CC3)O[C@@H]1C (stereo not given in full),95.7% [at 9.25 µM],
COc1ccc(CNC(=O)c2cc(-c3cncc(C)c3)ncc2-c2nccs2)nc1OC,89.2%,
C=CC1C(O[C@@H]2O[C@H](CO)[C@@H](O)[C@H](O)[C@H]2O)OC=C(C(=O)OC)C1CC(=O)O (stereo not given in full),80.1% [at 17.3 µM],
CCCCC[C@H](O)C=C[C@H]1[C@H](O)CC(=O)[C@H]1CC=CCCCC(=O)O,,0.119 µM (active)
C#CCN(Cc1cc2c(=O)n(C)c(CN3CCN(C)CC3)nc2cc1Cl)c1ccc(C(=O)NCc2cccnc2)cc1,2.34%,
CC(=O)OC[C@@]12[C@H](O)C[C@]3(C)C(=CCC4[C@@]5(C)CC[C@H](O[C@@H]6O[C@H](C(=O)O)[C@@H](O[C@@H]7O[C@H](CO)[C@@H](O)[C@H](O)[C@H]7O)[C@H](O)[C@H]6O[C@@H]6O[C@H](CO)[C@@H](O)[C@H](O)[C@H]6O)[C@](C)(CO)C5CC[C@]43C)[C@@H]1CC(C)(C)[C@@H](OC(C)=O)[C@@H]2O (stereo not given in full),96.3% [at 9.25 µM],
CC(C)CC(=O)O[C@@H]1OC=C(CO[C@@H]2O[C@H](CO[C@@H]3O[C@H](CO)[C@@H](O)[C@H](O)[C@H]3O)[C@@H](O)[C@H](O)[C@H]2O)[C@H]2C[C@H](O)[C@@H](CO)[C@@H]12,87.5% [at 17.3 µM],
Cc1cc(C)c(Nc2ccnc(Nc3ccc(C#N)cc3)n2)c(C)c1,,2.31 µM (active)
CC1(C)CCC2(C(=O)OC3OC(COC4OC(CO)C(O)C(O)C4O)C(O)C(O)C3O)CCC3(C)C(=CCC4C5(C)CCC(O)C(C)(C(=O)O)C5CCC43C)C2C1O (stereo not given),83.4% [at 9.25 µM],
O=C(/C=C/c1ccc(O)cc1)N[C@@H](Cc1ccc(O)cc1)C(=O)O,93.1%,
COC12CC3C(C(C)C1=CC(=O)O2)C(O)C(OC(C)=O)C1C(C)(C)C(OC(C)=O)CCC31C (stereo not given),67.3% [at 17.3 µM],
C=CC(=O)N1CCN(C(=O)CNc2cc(I)c(Cl)cc2O)CC1,,7.31 µM (active)
COc1c(O)cc2c(c1O)C(=O)O[C@H](C)[C@H]2O,85.8%,
N#Cc1cnc2c(Cl)cc(NCc3cn(CCN4CCCCCC4)nn3)cc2c1Nc1ccc(F)c(Cl)c1,,9.2 µM (active)
O=C(O)CCc1cccc(O[C@@H]2O[C@H](CO)[C@@H](O)[C@H](O)[C@H]2O)c1O,86.4%,
CC1CCC2(C(=O)O)CCC3(C)C(=CCC4C5(C)CCC(OC(=O)/C=C/c6ccccc6)C(C)(C)C5CCC43C)C2C1C (stereo not given),5.99% [at 17.3 µM],
